Measurements reported in PubChem BioAssay AID1159580 (chemical genetic matrix, 2015).
Hit rate of the full screen: of about 5,500 compounds, about 2,000 (36%) were called active. Not shown: some 18% with an inconclusive outcome. The list shows a part of the results. Unmarked numbers belong to inactive results. No stated cut-off is given here; in the data, active means normalized growth mostly below about 0.91 (no sharp cut-off); inconclusive means no clear call, values can overlap the other calls; inactive means mostly above about 0.92.

Experiment: chemical genetic growth profiling, strain panel (AID 1159580);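 further: tested at 20 µM; growth read once vehicle control cultures reached saturation at 30 °C; 1 = growth at the plate median or of vehicle wells; lower values mean less growth of the strain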
Details: S. cerevisiae deletion strains, growth OD
[1] = locus YDL101C, strain DUN1, active compounds read low
[2] = locus YHR030C, strain SLT2, active compounds read low
[3] = locus YAL013W, strain DEP1, active compounds read low
[4] = locus YMR263W, strain SAP30, active compounds read low
[5] = locus YNL153C, strain GIM3, active compounds read low
[6] = locus YNL322C, strain KRE1, active compounds read low

Question: What does the source list for `NC(N)=Nc1nc(-c2cc(Cl)sc2Cl)cs1`?
Answer: normalized growth (locus YAR019C, strain CDC15, active compounds read low): 0.994; normalized growth (locus YBL105C, strain PKC1, active compounds read low): 0.998; normalized growth (locus YBR135W, strain CKS1, active compounds read low): 0.987; normalized growth (locus YBR136W, strain MEC1, active compounds read low): 0.99; normalized growth (locus YBR160W, strain CDC28, active compounds read low): 0.99; normalized growth (locus YDL017W, strain CDC7, active compounds read low): 0.993; normalized growth (locus YDL028C, strain MPS1, active compounds read low): 0.985; normalized growth [1]: 0.966; normalized growth (locus YDL108W, strain KIN28, active compounds read low): 0.988; normalized growth (locus YDL132W, strain cdc53, active compounds read low): 0.979; normalized growth (locus YDL214C, strain PRR2, active compounds read low): 0.934; normalized growth (locus YDR052C, strain DBF4, active compounds read low): 0.99; normalized growth (locus YDR054C, strain cdc34, active compounds read low): 0.973; normalized growth (locus YDR226W, strain ADK1, active compounds read low): 0.974; normalized growth (locus YDR477W, strain SNF1, active compounds read low): 0.944; normalized growth (locus YER123W, strain YCK3, active compounds read low): 0.862; normalized growth (locus YER133W, strain GLC7, active compounds read low): 0.905; normalized growth (locus YFL009W, strain cdc4, active compounds read low): 0.983; normalized growth (locus YFL029C, strain CAK1, active compounds read low): 0.988; normalized growth (locus YFR003C, strain YPI1, active compounds read low): 0.986; normalized growth (locus YFR019W, strain FAB1, active compounds read low): 0.947; normalized growth (locus YFR028C, strain CDC14, active compounds read low): 0.982; normalized growth (locus YGR040W, strain KSS1, active compounds read low): 0.942; normalized growth (locus YGR052W, strain FMP48, active compounds read low): 0.935; normalized growth (locus YGR092W, strain DBF2, active compounds read low): 0.945; normalized growth [2]: 0.821 (active); normalized growth (locus YHR079C, strain IRE1, active compounds read low): 0.897; normalized growth (locus YHR082C, strain KSP1, active compounds read low): 1; normalized growth (locus YHR205W, strain SCH9, active compounds read low): 0.904; normalized growth (locus YIL147C, strain SLN1, active compounds read low): 0.987; normalized growth (locus YJL095W, strain BCK1, active compounds read low): 0.826; normalized growth (locus YJL128C, strain PBS2, active compounds read low): 0.922; normalized growth (locus YJL157C, strain FAR1, active compounds read low): 0.932; normalized growth (locus YJR016C, strain ILV3, active compounds read low): 0.997; normalized growth (locus YJR066W, strain TOR1 (second series), active compounds read low): 0.886; normalized growth (locus YJR066W, strain TOR1, active compounds read low): 0.997; normalized growth (locus YKL048C, strain ELM1, active compounds read low): 0.947; normalized growth (locus YKL067W, strain YNK1, active compounds read low): 0.932; normalized growth (locus YKL101W, strain HSL1, active compounds read low): 0.93; normalized growth (locus YKL193C, strain SDS22, active compounds read low): 0.985; normalized growth (locus YKL203C, strain TOR2, active compounds read low): 0.988; normalized growth (locus YLR113W, strain HOG1, active compounds read low): 0.757 (active); normalized growth (locus YLR133W, strain CKI1, active compounds read low): 0.958; normalized growth (locus YLR403W, strain SFP1, active compounds read low): 0.962; normalized growth (locus YML070W, strain DAK1, active compounds read low): 0.901; normalized growth (locus YMR001C, strain CDC5, active compounds read low): 0.993; normalized growth (locus YMR205C, strain PFK2 (second series), active compounds read low): 0.948; normalized growth (locus YMR277W, strain FCP1, active compounds read low): 0.985; normalized growth (locus YNL006W, strain LST8, active compounds read low): 0.984; normalized growth (locus YNL020C, strain ARK1, active compounds read low): 0.96; normalized growth (locus YNL161W, strain CBK1, active compounds read low): 0.989; normalized growth (locus YNL183C, strain NPR1, active compounds read low): 0.988; normalized growth (locus YNL207W, strain RIO2, active compounds read low): 0.989; normalized growth (locus YNL222W, strain SSU72, active compounds read low): 0.99; normalized growth (locus YNL307C, strain MCK1 (second series), active compounds read low): 0.927; normalized growth (locus YOL078W, strain AVO1, active compounds read low): 0.986; normalized growth (locus YOL136C, strain PFK27, active compounds read low): 0.91; normalized growth (locus YOR061W, strain CKA2, active compounds read low): 0.983; normalized growth (locus YOR119C, strain RIO1, active compounds read low): 0.981; normalized growth (locus YOR231W, strain MKK1, active compounds read low): 0.935; normalized growth (locus YOR329C, strain SCD5, active compounds read low): 0.995; normalized growth (locus YPL031C, strain PHO85, active compounds read low): 0.93; normalized growth (locus YPL153C, strain RAD53, active compounds read low): 0.921; normalized growth (locus YPL204W, strain HRR25, active compounds read low): 0.921; normalized growth (locus YPL209C, strain IPL1, active compounds read low): 0.99; normalized growth (locus YPL256C, strain CLN2, active compounds read low): 0.89; normalized growth (locus YPR025C, strain CCL1, active compounds read low): 0.992; normalized growth (locus YPR106W, strain ISR1, active compounds read low): 0.985; normalized growth (locus YPR111W, strain DBF20, active compounds read low): 0.974; normalized growth (strain NNK1, active compounds read low): 0.971; normalized growth (strain TSCII, active compounds read low): 0.985

Question: For `NC1=C(c2ccccc2)C(=O)NC1=O`, which normalized growth [3] is on record?
Answer: 1.01

Question: And the normalized growth (locus YBR229C, strain ROT2, active compounds read low)?
Answer: 1.05

Question: And the normalized growth (locus YCL061C, strain MRC1, active compounds read low)?
Answer: 1.03

Question: What about the normalized growth [1] of the same compound?
Answer: 0.993

Question: What about the normalized growth (locus YDR150W, strain NUM1, active compounds read low) of the same compound?
Answer: 0.991

Question: What about the normalized growth (locus YEL061C, strain CIN8, active compounds read low) of the same compound?
Answer: 0.999

Question: And the normalized growth (locus YGR078C, strain PAC10, active compounds read low)?
Answer: 0.998

Question: And the normalized growth (locus YGR229C, strain SMI1, active compounds read low)?
Answer: 1.01

Question: What about the normalized growth [2] of the same compound?
Answer: 1.02

Question: What about the normalized growth (locus YHR087W, strain rtc3, active compounds read low) of the same compound?
Answer: 0.988

Question: What about the normalized growth (locus YJR043C, strain POL32, active compounds read low) of the same compound?
Answer: 1.01

Question: And the normalized growth (locus YJR075W, strain HOC1, active compounds read low)?
Answer: 0.95

Question: What about the normalized growth (locus YLR039C, strain RIC1, active compounds read low) of the same compound?
Answer: 1.02

Question: What about the normalized growth (locus YLR058C, strain SHM2 (second series), active compounds read low) of the same compound?
Answer: 1.02

Question: And the normalized growth (locus YLR085C, strain ARP6, active compounds read low)?
Answer: 0.946

Question: What about the normalized growth (locus YLR262C, strain YPT6, active compounds read low) of the same compound?
Answer: 1.01

Question: What about the normalized growth (locus YML094W, strain GIM5, active compounds read low) of the same compound?
Answer: 0.993

Question: And the normalized growth (locus YMR219W, strain ESC1, active compounds read low)?
Answer: 0.984

Question: And the normalized growth [4]?
Answer: 1.01

Question: And the normalized growth (locus YNL128W, strain TEP1, active compounds read low)?
Answer: 1.03

Question: And the normalized growth [5]?
Answer: 1

Question: And the normalized growth (locus YNL298W, strain CLA4 (second series), active compounds read low)?
Answer: 0.996

Question: And the normalized growth [6]?
Answer: 1

Question: And the normalized growth (locus YNR030W, strain Alg12, active compounds read low)?
Answer: 0.989

Question: And the normalized growth (locus YPL055C, strain LGE1, active compounds read low)?
Answer: 0.994

Question: What about the normalized growth (locus YPL241C, strain CIN2, active compounds read low) of the same compound?
Answer: 1.01

Question: What about the normalized growth (locus YPR135W, strain CTF4, active compounds read low) of the same compound?
Answer: 0.974

Question: For `CCCCCCCCCCCCCCCCCCOC[C@H](COP(=O)([O-])OCC[N+](C)(C)C)OC`, which normalized growth [3] is on record?
Answer: 1

Question: And the normalized growth (locus YAL040C, strain CLN3, active compounds read low)?
Answer: 1.04

Question: And the normalized growth (locus YCL061C, strain MRC1 (second series), active compounds read low)?
Answer: 1.02

Question: What about the normalized growth (locus YDR363W, strain ESC2, active compounds read low) of the same compound?
Answer: 0.992

Question: And the normalized growth (locus YER002W, strain NOP16, active compounds read low)?
Answer: 1.04

Question: And the normalized growth [4]?
Answer: 0.998

Question: What about the normalized growth (locus YMR307W, strain GAS1, active compounds read low) of the same compound?
Answer: 1

Question: What about the normalized growth [5] of the same compound?
Answer: 0.997

Question: What about the normalized growth (locus YNL175C, strain NOP13, active compounds read low) of the same compound?
Answer: 1.05

Question: What about the normalized growth (locus YNL197C, strain WHI3, active compounds read low) of the same compound?
Answer: 1.01

Question: What about the normalized growth (locus YNL224C, strain SQS1, active compounds read low) of the same compound?
Answer: 1.04

Question: What about the normalized growth [6] of the same compound?
Answer: 0.988

Question: What about the normalized growth (locus YOR083W, strain WHI5 (second series), active compounds read low) of the same compound?
Answer: 1.02
